From paper PMC5540273 (PLoS ONE, 2017)

Test system: NEK5
Conditions: concentration: 1 μM, replicates: in singlicate; n = 1
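Note: KINOMEscan kinase panel screen.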

SMILES	%Inh [%]
CN1CCN(Cc2ccc(NC(=O)Nc3ccc(N(C)c4ccnc(Nc5ccc(CS(C)(=O)=O)cc5)n4)cc3)cc2)CC1.Cl [GW827654]	98.3
COc1cccc(-c2nc(-c3ccccc3)[nH]c2-c2ccncc2)c1 [SB-610250]	1
CN(C)CCNS(=O)(=O)c1ccc(-c2ccnc3[nH]ccc23)cc1 [GSK977620]	1
N#CC1(c2cccc(C(=O)Nc3cccc(Oc4ccc5nc(NC(=O)C6CC6)sc5n4)c3)c2)CC1	0
CCNC(=O)/C=C/c1n[nH]c2cc(Sc3ccccc3C(=O)NC)ccc12	5
CCn1cnc2c(NCc3ccccc3)ncnc21 [SKF-96418]	0
CN(c1ccc2c(c1)nc(NCc1ccccc1)n2C)c1ccnc(Nc2ccc(CS(C)(=O)=O)cc2)n1.Cl [GW811603]	0
Cl.O=C(Nc1ccc(Oc2ccc3[nH]c(NC(=O)c4ccco4)nc3c2)cc1)Nc1cc(C(F)(F)F)ccc1F [GW683134]	0
Nc1ncc(-c2cn[nH]c2)c2scc(-c3ccc4c(c3)CCN4C(=O)Cc3ccccc3)c12 [GSK2593067]	21
Cc1ccc(NC(=O)c2ccc(Cl)c(Cl)c2)cc1-c1ccc(C(=O)Nc2ccncc2)cc1 [GSK1398460]	0
COC(=O)Nc1nc2ccc(Oc3ccc(NC(=O)Nc4cc(C(F)(F)F)ccc4F)cc3)cc2[nH]1.Cl [GW654607]	13
COc1ccc(C)c(Nc2ccnc(Nc3ccc(-c4cnc[nH]4)cc3)n2)c1.Cl [GW784041]	14
CCNc1nccc(-c2c(-c3ccc(F)cc3)ncn2C2CCN(C)CC2)n1	5
CS(=O)(=O)c1cccc(CNc2nc(Nc3ccc4c(c3)CCC(=O)N4)ncc2C(F)(F)F)c1	28
Cc1ccc(NC(=O)c2ccnc(N3CCCCC3)c2)cc1-c1ccc(C(=O)NCC2CC2)cc1 [GW775610]	0
CN(C)c1ncnc2nc[nH]c12 [SKF-31736]	12
Cc1ccc(Nc2ccnc(Nc3ccc(C)c(F)c3)n2)cc1O.Cl [GW582868]	4
Cc1ccc(O)cc1Nc1ccnc2ccc(C(C)(C)C)cc12 [GW856805]	17
Cn1cc(-c2ccc3c(c2)CCN3C(=O)Cc2cc(F)cc(C(F)(F)F)c2)c2c(N)ncnc21 [GSK2635225]	0

SMILES	%Inh [%]
CN(c1ccc(F)c(NC(=O)c2cccc(OC(C)(C)C#N)c2Cl)c1)c1ccc2nc(NC(=O)C3CC3)sc2n1	0
CC(C)NCC(Cc1ccccc1)NC(=O)c1cc(Br)c(-c2ccnc3[nH]ccc23)s1.Cl.Cl (stereo not shown) [GSK1383281]	68
CCOc1nccc(-c2c(-c3ccc(F)cc3)ncn2C2CCNCC2)n1 [SB-249175]	31
CN(C)CCOc1ccc(-c2cc(-c3ccc(Cl)c(O)c3)c(-c3ccncc3)[nH]2)cc1.Cl.Cl [SB-684387]	22
O=C(O)C(F)(F)F.O=c1[nH]ccc2nc(N[C@@H]3CCNC3)nc(Nc3cc(Cl)cc(Cl)c3)c12 [GSK2188764]	14
CNc1nccc(-c2ccc3c(N)n[nH]c3c2)n1 [GSK2206003]	14
CC(C)c1nc(-c2ccc(F)c(NS(=O)(=O)c3c(F)cccc3F)c2)c(-c2ccnc(Nc3ccc(N4CCOCC4)nc3)n2)s1 [GSK1804250]	1
Cc1ccc(-c2ccc3occ(-c4ccc(S(C)=O)cc4)c3c2)nn1 (stereo not shown)	0
Nc1ncnc2scc(-c3ccc(NC(=O)Cc4cc(F)ccc4F)cc3)c12.O=C(O)C(F)(F)F [SB-731254-M]	47
COc1cc(Nc2nccc(N3CCC(NC(=O)Nc4ccc5c(c4)OCO5)C3)n2)cc(OC)c1OC (stereo not shown) [GSK1379766]	100
O=C(Nc1n[nH]c2cc(-c3cccs3)ccc12)C1CC1 [SB-731284]	0
Fc1cc(Cl)ccc1Nc1ccnc2cc(-c3ccc(CN4CCSCC4)o3)ccc12 [GW560106]	9
COc1cccc(CC(=O)N2CCc3cc(-c4cn(C)c5ncnc(N)c45)ccc32)c1 [GSK2608899]	24
COc1ccc(C2=C(Nc3cccc(O)c3)C(=O)NC2=O)cc1 [SB-390766]	34
Cc1ccc(O)cc1Nc1ccnc2cc(-c3ccc(CN4CCCCC4)o3)ccc12 [GW557777]	0
Cc1ccc(C)c(NC(=O)Nc2ccc(C)c(-c3ccc(C(=O)Nc4ccncc4)cc3)c2)c1 [GSK1398473]	8
Cc1cc(-c2ccnc(Nc3cccc(C#N)c3)n2)cc(C)c1O [GSK1440913]	83
Nc1ncc(-c2ccc3nccc(-c4ccncc4)c3c2)cc1S(=O)(=O)N1CCCCC1 [GSK1693850]	18
